Screening data: PubChem, several laboratories
An excerpt weighted towards active compounds, which were near 5.4% of everything screened.
ALR inh – inhibitors of human sulfhydryl oxidase ALR; P55789; purified ALR, DTT oxidation, H2O2 HRP-luminol luminescence; inhibition, % (no concentration beside the values); 3.8% of 290,000 active;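 active = mean replicate inhibition above about 79%, with every replicate also reaching it, limit read from the data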
aDG glyco act – alpha-DG glycosylation activation | Pro5-aDG cells, alpha-DG glycosylation AlphaScreen (IIH6); 0% Pro5, 100% B10-LARGE cell signal | activation, % at 10 µM | 0.22% of 360,000 active;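 active = activation of at least 8% versus controls, or a plate z-score of at least 8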;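 note: Pro5 are CHO cells carrying HIG-tagged alpha-DG that lacks glycosylation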
APOBEC3A inh – human APOBEC3A DNA deaminase inhibition | AID 493011 | P31941 | 0.41% of 330,000 active | inhibition, % at 20 µM | recombinant A3A, FAM/TAMRA ssDNA deamination fluorescence;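 active = at least 40% inhibition at 20 µM here, with at most 30% in a related deaminase screen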;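 note: plate controls were A3A with DMSO for no effect and wells lacking A3A enzyme for full effect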
Target sequence (P31941 whole entry, looked up): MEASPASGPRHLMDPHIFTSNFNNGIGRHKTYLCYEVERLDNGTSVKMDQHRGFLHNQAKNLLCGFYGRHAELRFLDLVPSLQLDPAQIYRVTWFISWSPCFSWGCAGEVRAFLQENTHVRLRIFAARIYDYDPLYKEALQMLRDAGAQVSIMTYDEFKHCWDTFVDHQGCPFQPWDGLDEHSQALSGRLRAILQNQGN
rCAG RNA binder – molecules binding r(CAG) RNA repeats | r(CAG) RNA repeat, TO-PRO-1 dye displacement fluorescence | 1.3% of 370,000 active | inhibition, % at 3 µM;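 active = inhibition above the plate cutoff, the mean of all test compounds on that plate plus 3 SD, cut at about 35% in these data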;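 note: 0% = DMSO alone and 100% = 100 µM mitoxantrone as full dye displacement; higher means more dye released from RNA so lower well fluorescence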
PHOSPHO1 inh – PHOSPHO1 (human) inhibition | Q8TCT1 | recombinant PHOSPHO1, absorbance phosphatase assay | 1.1% of 290,000 active | inhibition, % at 13.3 µM; in the data active = inhibition above about 60%
A3G deaminase – blocks human APOBEC3G single-stranded DNA deamination; Q9HC16; recombinant A3G, ssDNA deamination FAM/TAMRA fluorescence; inhibition, % at 20 µM; 0.28% of 330,000 active; AID 493012;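 active = inhibition of at least 40% at 20 µM, with no more than 30% in the related APOBEC3A deaminase screen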;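 note: plate controls were DMSO wells with A3G for no effect and wells lacking A3G enzyme for full effect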
Target sequence (Q9HC16 whole entry, looked up): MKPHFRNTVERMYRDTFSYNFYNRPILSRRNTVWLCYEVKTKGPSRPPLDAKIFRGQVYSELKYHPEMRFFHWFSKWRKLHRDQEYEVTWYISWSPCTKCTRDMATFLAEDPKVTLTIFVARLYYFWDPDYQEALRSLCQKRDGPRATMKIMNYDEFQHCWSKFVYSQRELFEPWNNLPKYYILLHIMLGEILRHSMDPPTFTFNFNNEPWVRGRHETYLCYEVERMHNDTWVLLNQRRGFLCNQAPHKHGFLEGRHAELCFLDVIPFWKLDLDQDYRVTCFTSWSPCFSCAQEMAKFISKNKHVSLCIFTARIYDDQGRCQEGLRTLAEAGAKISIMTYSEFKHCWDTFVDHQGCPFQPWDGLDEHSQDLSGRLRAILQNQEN
rCAG binder conf – r(CAG) RNA repeat binding, confirmation | inhibition, % at 3 µM | 70% of 4,300 active | AID 652065 | shares compounds with rCAG RNA binder | TO-PRO-1 dye displacement fluorescence;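 active = inhibition above a per-plate cutoff, the mean inhibition of sample wells plus 3 SD, cut at about 35% in these data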;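 note: loss of TO-PRO-1 fluorescence as compound displaces dye from 1x1 AA loop RNA; 0% = DMSO only wells and 100% = 100 µM mitoxantrone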
DNA CAG counter – DNA CAG dye complex inhibition counter-screen. shares compounds with rCAG RNA binder. d(CAG) DNA oligo TO-PRO-1 dye displacement, fluorescence. inhibition, % at 3 µM. 94% of 4,300 active;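 active = inhibition above its plate's cutoff, the mean test-well inhibition plus 3 SD, cut at about 4.8% in these data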;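 note: 0% = DNA dye mix with DMSO and 100% = 100 µM mitoxantrone; hits displace the dye from DNA and so lower well fluorescence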
DNA CAG DR – counter-screen for rCAG binders: inhibitors of DNA CAG TO-PRO-1 complex. DNA CAG/GTC duplex TO-PRO-1 dye displacement fluorescence. IC50, µM. 20% of 250 active. shares compounds with rCAG RNA binder; in the data active = IC50 below about 10 µM
* hit, by the source's call.

For O=C1c2ccccc2CCc2ccccc21 the results were aDG glyco act 0 and rCAG RNA binder 0.
Screening NNC(=O)c1cccc(S(=O)(=O)Nc2cc(Cl)ccc2Cl)c1 returned ALR inh 32, aDG glyco act 0, APOBEC3A inh 3, rCAG RNA binder 64*, PHOSPHO1 inh 2, A3G deaminase -7, rCAG binder conf 13 and DNA CAG counter 3.
`CCOC(=O)N1CCN(S(=O)(=O)c2ccc(C(=O)NNc3nc4c(C)cc(C)cc4s3)cc2)CC1` gave ALR inh 25, aDG glyco act -1, APOBEC3A inh -5, rCAG RNA binder 69*, PHOSPHO1 inh -6, A3G deaminase -3, rCAG binder conf 64* and DNA CAG counter 25*.
`O=C(c1cccs1)N1CCN(c2cc(Cl)ccc2Cl)CC1` gave ALR inh 52, aDG glyco act 0, APOBEC3A inh -3, rCAG RNA binder -7 and A3G deaminase -8.
CCOc1ccc(-n2c(SCC(=O)Nc3ccc(S(=O)(=O)Nc4cc(C)nc(C)n4)cc3)nnc2-c2cccc(C)c2)cc1 was read as rCAG RNA binder 47*, rCAG binder conf 47* and DNA CAG counter 16*.
For COc1ccc(-c2nnc(NC(=O)c3ccc(S(=O)(=O)N4COCC4(C)C)cc3)o2)cc1 the results were ALR inh -5, aDG glyco act 3, APOBEC3A inh -5, rCAG RNA binder 46*, PHOSPHO1 inh 14, A3G deaminase -10, rCAG binder conf 54* and DNA CAG counter 15*.
Nc1cc(=O)[nH]c(SCC(=O)Nc2ccc(Cl)c(Cl)c2)n1 was read as ALR inh -7, aDG glyco act 0, APOBEC3A inh -2, rCAG RNA binder 1, PHOSPHO1 inh 8 and A3G deaminase -5.
O=C1c2cccc3c([N+](=O)[O-])ccc(c23)C(=O)N1c1ccccn1 was read as ALR inh 31, aDG glyco act 0, APOBEC3A inh -3, rCAG RNA binder 0, PHOSPHO1 inh 34 and A3G deaminase -8.
`CCOC(=O)C1=C(N)n2c(s/c(=C/c3ccco3)c2=O)=C(C(=O)OC)C1c1ccco1` (configuration not stated) gave ALR inh 28, aDG glyco act 0, rCAG RNA binder 57*, PHOSPHO1 inh -22, rCAG binder conf 24 and DNA CAG counter 14*.
Screening CCc1ccc([C@@H]2CC=C(C(=O)O)[C@H](c3ccccc3)N2S(=O)(=O)c2ccc(C)cc2)cc1 returned ALR inh 3, aDG glyco act 0, APOBEC3A inh -1, rCAG RNA binder 76*, A3G deaminase -8, rCAG binder conf 67* and DNA CAG counter 27*.
COC(=O)[C@]12C[C@H](CC(=O)NCCc3ccccc3OC)C(=O)N(CCc3ccc(OC)c(OC)c3)C1=C[C@H](C1CCCC1)O[C@@H]2C was read as rCAG RNA binder 5.
NC(=S)Cc1ccc(Cl)cc1Cl was read as ALR inh 2, aDG glyco act 0, APOBEC3A inh 1, rCAG RNA binder -3, PHOSPHO1 inh 17 and A3G deaminase -2.
For Cc1ccc(NC(=O)CN(C)C(=O)c2cc(-c3ccco3)nc3ccccc23)cc1 the results were ALR inh 1, aDG glyco act 0, APOBEC3A inh 82, rCAG RNA binder 35*, A3G deaminase 42, rCAG binder conf 14 and DNA CAG counter 8.7*.
`Cc1c(C)n(Cc2ccc(-c3ccccc3C(=O)O)cc2)c2ccc(C(=O)N[C@@H](C)c3ccc([N+](=O)[O-])cc3)cc12` gave rCAG RNA binder 74*, rCAG binder conf 74* and DNA CAG counter 35*.
Screening Cc1ccc(S(=O)(=O)NC(=O)C2(C)CCN2C(=O)CCc2ccc(Cl)cc2Cl)cc1 (configuration not stated) returned aDG glyco act 0, rCAG RNA binder 51*, rCAG binder conf 34 and DNA CAG counter 6.0*.
Screening Cc1ccc(-c2csc(NC(=O)c3cccc(C)c3)c2C(=O)O)cc1 returned ALR inh 14, aDG glyco act 0, APOBEC3A inh -2, rCAG RNA binder 77*, A3G deaminase -4, rCAG binder conf 58* and DNA CAG counter 21*.
`CC(=O)c1sc(C(C)(C)C)cc1NC(=O)CCC(=O)O` gave ALR inh 5, aDG glyco act 0, APOBEC3A inh 4, rCAG RNA binder -1, PHOSPHO1 inh -1 and A3G deaminase 0.
COc1cccc2sc(Nc3nnc(-c4ccc(F)cc4)o3)nc12 was read as ALR inh 34, aDG glyco act 0, APOBEC3A inh 10, rCAG RNA binder 62*, PHOSPHO1 inh -46, A3G deaminase 10, rCAG binder conf 72*, DNA CAG counter 28* and DNA CAG DR >30.
`Cc1ccc(C)c(NC(=S)N(Cc2ccc(Cl)cc2)Cc2ccc(C(=O)O)cc2)c1` gave aDG glyco act 2, APOBEC3A inh -2, rCAG RNA binder 45*, PHOSPHO1 inh 2, A3G deaminase -6, rCAG binder conf 49* and DNA CAG counter 14*.
COc1ccc(S[C@]2(C(=O)NC3CC3)CC(=O)N[C@@H]2c2ccc(OC)cc2)cc1 was read as rCAG RNA binder 2.
For Cc1cccc(OCC(=O)N(Cc2ccc(N(C)C)cc2)C2CCS(=O)(=O)C2)c1 (configuration not stated) the results were aDG glyco act 0, APOBEC3A inh -9, rCAG RNA binder -1, PHOSPHO1 inh 25 and A3G deaminase -2.
CCC(C)Nc1nc(C)nc2c1oc1ccccc12 (configuration not stated) was read as ALR inh 11, aDG glyco act 1, APOBEC3A inh -1, rCAG RNA binder -6, PHOSPHO1 inh 28 and A3G deaminase -7.
`CCOc1cc(C(=O)Nc2ccc(S(=O)(=O)Nc3onc(C)c3C)cc2)cc(OCC)c1OCC` gave aDG glyco act 0, APOBEC3A inh -5, rCAG RNA binder 46*, A3G deaminase -10, rCAG binder conf 52* and DNA CAG counter 20*.
`O=C(NC(Cc1ccccc1)C(=O)O)/C(=C/c1cccc([N+](=O)[O-])c1)NC(=O)c1cccc(Br)c1` (configuration not stated) gave ALR inh 98*, aDG glyco act 0, APOBEC3A inh -1, rCAG RNA binder 48*, PHOSPHO1 inh 32, A3G deaminase -7, rCAG binder conf 51* and DNA CAG counter 16*.
For CN1C(C)(C)CC(=NO)CC1(C)C the results were aDG glyco act 0 and rCAG RNA binder 0.
For N#Cc1ccsc1NC(=O)CSc1nncs1 the results were ALR inh 2, aDG glyco act 0, APOBEC3A inh -1, rCAG RNA binder 11 and A3G deaminase -7.
